Assay results published in PubChem BioAssay (NCI).
About 83,000 compounds went through this panel and 20% of them were active in at least one assay; those are over-represented in the sample as a whole.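 Assay: single dose, 48 h. Readout: percent growth (0 = no net growth; negative = cell death). Active: <10.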 Active and inactive are the calls of the source.

Assays:
Assay in all cases: NCI-60 one-dose screen, 48 h (100 = growth as untreated, 0 = no growth, -100 = all killed)
Details in all cases: 10 µM unless noted
HCT-15 colon = tested on: HCT-15 colon
HT29 colon = tested on: HT29 colon
SNB-75 CNS = tested on: SNB-75 CNS
SNB-19 CNS = tested on: SNB-19 CNS
U251 CNS = tested on: U251 CNS
PC-3 prostate = tested on: PC-3 prostate
SK-MEL-5 melanoma = tested on: SK-MEL-5 melanoma
UACC-62 melanoma = tested on: UACC-62 melanoma
LOX IMVI melanoma = tested on: LOX IMVI melanoma
SK-MEL-28 melanoma = tested on: SK-MEL-28 melanoma

Measured: growth

COc1ccc(C=C2c3ccccc3-c3ccccc32)cc1
inactive: HCT-15 colon 25.8% | HT29 colon 13.7% | SNB-75 CNS 43.3% | SNB-19 CNS 51.4% | U251 CNS 34.8% | PC-3 prostate 63.6% | SK-MEL-5 melanoma 60.3% | UACC-62 melanoma 23.6% | LOX IMVI melanoma 41.3% | SK-MEL-28 melanoma 64.9%

Brc1ccc2c(c1)CN(C1CCCCC1)CO2
inactive: HCT-15 colon 104% | HT29 colon 103% | SNB-75 CNS 82.2% | SNB-19 CNS 103% | U251 CNS 108% | PC-3 prostate 91.6% | SK-MEL-5 melanoma 104% | UACC-62 melanoma 105% | LOX IMVI melanoma 95.1% | SK-MEL-28 melanoma 118%

C=CC1=C(C)C2=NC1=CC1=NC(=CC3=C(C)C4=C(O)C(C(=O)O)C(=C5NC(=C2)C(C)C5CCC(=O)O)C4=N3)C(CC)=C1C (stereo not given)
inactive: HCT-15 colon 105% | HT29 colon 105% | SNB-75 CNS 94.5% | SNB-19 CNS 112% | U251 CNS 124% | PC-3 prostate 89.3% | SK-MEL-5 melanoma 102% | UACC-62 melanoma 107% | LOX IMVI melanoma 108% | SK-MEL-28 melanoma 104%

CCCn1ccnc1C(O)c1ccc(OCc2ccccc2)c(OC)c1 (stereo not given)
inactive: HCT-15 colon 93.5% | HT29 colon 103% | SNB-75 CNS 71.2% | SNB-19 CNS 82.8% | U251 CNS 86.8% | PC-3 prostate 82.7% | SK-MEL-5 melanoma 93.5% | UACC-62 melanoma 87.3% | LOX IMVI melanoma 94.4% | SK-MEL-28 melanoma 103%

C=C(C)[C@@H]1CC[C@]2(COC(=O)c3ccccc3C(=O)O)CC[C@]3(C)[C@H](CC[C@@H]4[C@@]5(C)CC[C@H](OC(=O)c6ccccc6C(=O)O)C(C)(C)[C@@H]5CC[C@]43C)[C@@H]12
inactive: HCT-15 colon 18.1% [100 µM] | HT29 colon 64.3% [100 µM] | PC-3 prostate 16.2% [100 µM] | SK-MEL-5 melanoma 11.9% [100 µM] | LOX IMVI melanoma 11.2% [100 µM] | SK-MEL-28 melanoma 31.3% [100 µM]
active: SNB-75 CNS -20.7% [100 µM] | SNB-19 CNS 4.01% [100 µM] | U251 CNS 4.32% [100 µM] | UACC-62 melanoma -18.7% [100 µM]

CN(Cc1cccc(C(F)(F)F)c1)C(=O)[C@@H](CC(=O)N1CCC(N2CCCCC2)CC1)N1C(=O)[C@@H](N2C(=O)OC[C@@H]2c2ccccc2)[C@H]1/C=C/c1ccccc1
inactive: HCT-15 colon 94.1% | HT29 colon 86.6% | SNB-75 CNS 81.3% | SNB-19 CNS 81% | U251 CNS 67.1% | PC-3 prostate 67.1% | SK-MEL-5 melanoma 34.5% | UACC-62 melanoma 96.2% | LOX IMVI melanoma 69.2% | SK-MEL-28 melanoma 93.3%

O=C1COCCN1c1ccc(NCc2cn(Cc3ccccc3)c3ccccc23)cc1
inactive: HCT-15 colon 90.7% | HT29 colon 109% | SNB-75 CNS 81.7% | SNB-19 CNS 93.2% | U251 CNS 86.8% | PC-3 prostate 89% | SK-MEL-5 melanoma 91.5% | UACC-62 melanoma 21.6% | LOX IMVI melanoma 92% | SK-MEL-28 melanoma 102%

CC1(C)CC[C@]2(C(N)=O)CC[C@]3(C)C(=CC[C@@H]4[C@@]5(C)C/C(=C/c6ccncc6)C(=O)C(C)(C)[C@@H]5CC[C@]43C)[C@@H]2C1
active: HCT-15 colon -49.7% [100 µM] | HT29 colon -65.4% [100 µM] | SNB-75 CNS -86.4% [100 µM] | SNB-19 CNS -83.8% [100 µM] | U251 CNS -81.1% [100 µM] | PC-3 prostate -33.5% [100 µM] | SK-MEL-5 melanoma -71.1% [100 µM] | UACC-62 melanoma -79.7% [100 µM] | LOX IMVI melanoma -51.4% [100 µM] | SK-MEL-28 melanoma -64.7% [100 µM]

CCOC(=O)c1ccc2nc(-c3c(C)nn(-c4ccccc4)c3N3CCOCC3)[nH]c2c1
inactive: HCT-15 colon 103% | HT29 colon 110% | SNB-75 CNS 84.9% | SNB-19 CNS 98.6% | U251 CNS 90.8% | PC-3 prostate 86.9% | SK-MEL-5 melanoma 94.2% | UACC-62 melanoma 77.5% | LOX IMVI melanoma 82% | SK-MEL-28 melanoma 110%

O=c1[nH]c2cc(Cl)c(Cl)cc2n2cc3ncccc3c12
inactive: HCT-15 colon 85.9% | HT29 colon 67.9% | SNB-75 CNS 67.2% | SNB-19 CNS 86.8% | U251 CNS 72.6% | PC-3 prostate 72.8% | SK-MEL-5 melanoma 84.8% | UACC-62 melanoma 57.8% | LOX IMVI melanoma 81.6% | SK-MEL-28 melanoma 120%

CCN(CC)CCCC(C)Nc1ccnc2cc(Cl)c(SCc3ccccc3)cc12 (stereo not given)
active: HCT-15 colon -68.8% | HT29 colon -56.4% | SNB-75 CNS -86.2% | SNB-19 CNS -34.9% | U251 CNS -54.3% | PC-3 prostate -7.16% | SK-MEL-5 melanoma -94.9% | UACC-62 melanoma -90.8% | LOX IMVI melanoma -90.9% | SK-MEL-28 melanoma -82.5%

COc1ccc(-c2cc(-c3ccccc3)nc(SCCCCCC(=O)NO)n2)cc1
inactive: HCT-15 colon 78.1% | HT29 colon 23% | SNB-75 CNS 44.1% | SNB-19 CNS 70.5% | U251 CNS 56.4% | PC-3 prostate 70.7% | SK-MEL-5 melanoma 33.2% | UACC-62 melanoma 26.2% | LOX IMVI melanoma 59.2% | SK-MEL-28 melanoma 49.3%

COc1ccc(C2CC(c3cc(OC)c(OC)c(OC)c3)=NN2C(C)=O)cc1OCC(=O)Nc1nc2ccc(C(F)(F)F)cc2s1 (stereo not given)
inactive: HCT-15 colon 76.2% | HT29 colon 79.8% | SNB-75 CNS 37% | SNB-19 CNS 74.2% | U251 CNS 67% | PC-3 prostate 67.8% | SK-MEL-5 melanoma 15.1% | UACC-62 melanoma 52.5% | LOX IMVI melanoma 32.5% | SK-MEL-28 melanoma 65.5%

O=C1CC(c2ccc3c(c2)OCO3)Nc2ccccc21 (stereo not given)
active: HT29 colon 4.29% | SNB-75 CNS 7.16%
inactive: HCT-15 colon 22% | SNB-19 CNS 33.2% | U251 CNS 15% | PC-3 prostate 16.8% | SK-MEL-5 melanoma 18.9% | UACC-62 melanoma 20.1% | LOX IMVI melanoma 37.4% | SK-MEL-28 melanoma 47.5%

Cc1ccc2c(n1)C(=O)C(Cl)=C(Nc1ccc(N3CCN(C)CC3)cc1)C2=O
inactive: HCT-15 colon 70.4% | HT29 colon 66.4% | SNB-19 CNS 94.6% | PC-3 prostate 68.7% | SK-MEL-5 melanoma 10.4% | SK-MEL-28 melanoma 30.3%
active: SNB-75 CNS -53.8% | U251 CNS 8.47% | UACC-62 melanoma -49.4% | LOX IMVI melanoma -95.4%

O=C(C[n+]1ccn(CC(OCc2ccc(Cl)cc2Cl)c2ccc(Cl)cc2Cl)c1)c1ccc(F)cc1 (stereo not given)
inactive: HCT-15 colon 75.7%
active: HT29 colon -73.8% | SNB-75 CNS -99% | SNB-19 CNS -95.9% | U251 CNS -81.7% | PC-3 prostate -88.5% | SK-MEL-5 melanoma -99.3% | UACC-62 melanoma -95.8% | LOX IMVI melanoma -87.4% | SK-MEL-28 melanoma -95.5%

O=C(N/N=C1\c2ccccc2-c2cccc(C(=O)O)c21)c1ccc(O)cc1
inactive: HCT-15 colon 107% | HT29 colon 98.3% | SNB-75 CNS 74% | SNB-19 CNS 96.3% | U251 CNS 101% | PC-3 prostate 92.1% | SK-MEL-5 melanoma 99.1% | UACC-62 melanoma 93.8% | LOX IMVI melanoma 98.9% | SK-MEL-28 melanoma 102%

CC1(C)CC[C@]2(C(=O)O)CC[C@]3(C)C(=CC[C@@H]4[C@@]5(C)C/C(=C/c6ccco6)C(=O)C(C)(C)[C@@H]5CC[C@]43C)[C@@H]2C1
active: HCT-15 colon -38.6% [100 µM] | HT29 colon -56.7% [100 µM] | SNB-75 CNS -15.6% [100 µM] | SNB-19 CNS -9.61% [100 µM] | U251 CNS -36.1% [100 µM] | PC-3 prostate -16% [100 µM] | SK-MEL-5 melanoma -75.8% [100 µM] | UACC-62 melanoma -89.7% [100 µM] | LOX IMVI melanoma -95.1% [100 µM] | SK-MEL-28 melanoma -79.5% [100 µM]

CC1Cc2c(ncnc2-n2cnc3ccccc32)N(C)c2ccccc21 (stereo not given)
active: HT29 colon 0.852%
inactive: HCT-15 colon 21.6% | SNB-75 CNS 43% | SNB-19 CNS 31.5% | U251 CNS 23.7% | PC-3 prostate 25.6% | SK-MEL-5 melanoma 20.8% | UACC-62 melanoma 30.9% | LOX IMVI melanoma 44.9% | SK-MEL-28 melanoma 70.4%

C=C(C)[C@@H]1CC[C@]2(c3ncc(C)o3)CC[C@]3(C)[C@H](CC[C@@H]4[C@@](C)(CCC#N)[C@H](C(=C)C)CC[C@]43C)[C@@H]12
active: HCT-15 colon -69.3% [100 µM] | HT29 colon -69.8% [100 µM] | SNB-75 CNS -86.8% [100 µM] | SNB-19 CNS -95% [100 µM] | U251 CNS -82.4% [100 µM] | PC-3 prostate -64.1% [100 µM] | SK-MEL-5 melanoma -92.1% [100 µM] | UACC-62 melanoma -91% [100 µM] | LOX IMVI melanoma -83.6% [100 µM] | SK-MEL-28 melanoma -89.1% [100 µM]

COCCCNc1nc(NC(=O)c2cc(OC)cc(OC)c2)cc(-c2cccnc2)n1
inactive: HCT-15 colon 90.3% | HT29 colon 95.5% | SNB-75 CNS 73.1% | SNB-19 CNS 98.3% | U251 CNS 96.8% | PC-3 prostate 87.3% | SK-MEL-5 melanoma 72.4% | UACC-62 melanoma 111% | LOX IMVI melanoma 94.5% | SK-MEL-28 melanoma 105%

COc1ccc(/C=C(/C(=O)c2ccc(Cl)cc2)C(=O)C(F)(F)F)cc1
inactive: HCT-15 colon 99% | HT29 colon 82.1% | SNB-75 CNS 112% | SNB-19 CNS 93.5% | U251 CNS 94.1% | PC-3 prostate 102% | SK-MEL-5 melanoma 102% | UACC-62 melanoma 96.4% | LOX IMVI melanoma 95.6% | SK-MEL-28 melanoma 106%

O=C(N[C@@H]1CCCc2ccccc21)[C@H](CCC(=O)N1CCN(C2CCCCC2)CC1)N1C(=O)[C@@H](N2C(=O)OC[C@@H]2c2ccccc2)[C@H]1/C=C/c1ccccc1
active: HT29 colon -14.2% | SK-MEL-5 melanoma -93.2% | LOX IMVI melanoma -40.5%
inactive: HCT-15 colon 12.1% | SNB-75 CNS 65.7% | SNB-19 CNS 39.2% | U251 CNS 30.6% | PC-3 prostate 12.1% | UACC-62 melanoma 51% | SK-MEL-28 melanoma 24.8%

C=C(C)C1CCC2(C(=O)O)CCC3(C)C(CCC4C5(C)CCC(OC(=O)NCc6ccccc6)C(C)(C)C5CCC43C)C12 (stereo not given)
inactive: HCT-15 colon 40.8% | HT29 colon 43.5% | SNB-75 CNS 75.7% | SNB-19 CNS 65.4% | U251 CNS 40.6% | PC-3 prostate 41.2% | SK-MEL-5 melanoma 28.4% | UACC-62 melanoma 33.9% | LOX IMVI melanoma 39.8% | SK-MEL-28 melanoma 61.5%
